# RORgamma inh: inhibitors of mouse ROR gamma transcriptional activity; P51450; Drosophila S2 Gal4-RORgamma UAS-luciferase reporter, 20 h; Potency, µM (highest dose often 53.6 µM), for inactives: top-dose activity change, negative = inhibition, actives largely listed as inhibitors; actives 5.4% (n = 310,000); AID 2551; further: on the % scale 0 is the no-effect control and ±100 the full control effect; nearly all actives have a fitted effect of over 60% in size
# Target sequence (P51450 whole entry, looked up, the tested form may be a part): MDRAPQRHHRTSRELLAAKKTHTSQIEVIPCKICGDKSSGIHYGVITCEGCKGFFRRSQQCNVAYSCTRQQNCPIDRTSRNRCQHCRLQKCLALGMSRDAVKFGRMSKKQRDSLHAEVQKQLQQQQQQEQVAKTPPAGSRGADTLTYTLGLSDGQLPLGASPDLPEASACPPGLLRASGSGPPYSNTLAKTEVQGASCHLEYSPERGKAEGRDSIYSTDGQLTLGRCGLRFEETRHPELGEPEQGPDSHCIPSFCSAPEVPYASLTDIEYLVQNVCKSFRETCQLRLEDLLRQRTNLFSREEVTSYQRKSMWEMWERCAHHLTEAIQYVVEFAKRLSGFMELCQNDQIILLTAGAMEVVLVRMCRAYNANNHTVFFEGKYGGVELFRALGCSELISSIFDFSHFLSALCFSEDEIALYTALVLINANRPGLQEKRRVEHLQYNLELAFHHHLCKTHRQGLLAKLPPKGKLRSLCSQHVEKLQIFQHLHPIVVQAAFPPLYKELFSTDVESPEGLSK
#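 Drosophila S2 cells stably expressing Gal4-DBD/mouse RORγ fusion under metallothionein promoter plus UAS-luciferase; compound 1 h, then 700 uM CuSO4 induction for 20 h at ambient temperature; inhibition read as reduced luminescence.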
# GLP1R inv ag: inverse agonists of human GLP-1 receptor. P43220. HEK293 GLP-1R CRE-luciferase, luminescence, 24 h; GLP-1R form is constitutively active. Potency, µM (top dose mostly 38.3 µM), inactives show top-dose activity change, negative = inhibition, usual class: inhibitors. actives 1.6% (n = 410,000); further: on the % scale 0 is the no-effect control and ±100 the full control effect; nearly all actives have a fitted effect of over 55% in size
#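 Inverse agonism was detected as reduced cAMP-driven luciferase luminescence after 24 h compound treatment. The cells were HEK293 clones expressing constitutively active human GLP-1R with the reporter. Reporter-only and GPR119 cell lines served as counterscreen controls.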
# GLP1R ag: activates the human GLP-1 receptor | Potency, µM (titrated, usually from 45.6 µM), inactives show top-dose activation, most hits filed as activators | HEK293 GLP-1R CRE-luciferase, luminescence, 4-6 h; cells express a hypersensitive GLP-1R form | actives 0.007% (n = 380,000) | P43220; further: % of control where 0% means no effect
# VP16 counter: counter-screen for ROR gamma inhibitors: Gal4-VP16 reporter. Drosophila S2 Gal4-VP16 UAS-luciferase, luminescence, 20 h. Potency, µM (highest dose often 53.6 µM), for inactives: top-dose activity, negative = inhibition, actives largely listed as inhibitors. actives 3.5% (n = 310,000);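 further: Gal4-VP16 expression switched on by copper sulfate through the metallothionein promoter; on the % scale 0 is the no-effect control and ±100 the full control effect; nearly all actives have a fitted effect of over 50% in size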
# HEK293 tox: cytotoxic in the GLP-1 receptor inverse agonist counter-screen; actives 0.13% (n = 410,000); Potency, µM (series often up to 38.3 µM), inactives show top-dose activity change, negative = inhibition, most hits filed as inhibitors; HEK293 cAMP-luciferase reporter cells, luminescence, 24 h;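 further: loss of luciferase light is scored as toxicity; on the % scale 0 is the no-effect control and ±100 the full control effect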
#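 Cells in DMEM/10% Nu serum/1% pen-strep, 1536-well format. Pre-incubated 12 h, dosed with 23 nL compound, incubated a further 24 h. Luciferase detection, 12 min at room temp, luminescence.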
# Numbers without * were called inactive; ? = inconclusive; . = no result given; [ ] = another dose, or the depositor's remark. In the library only some 5.9% were active in any assay of this set; here they are far more common. The call rests on the fitted dose curve; in most records, active means well fitted curve in the direction sought with a large enough effect; inconclusive means small, poorly fitted or top-dose-only effect, or another doubt; inactive means no such curve, though single readings can be large; an effect the other way counts as inactive or inconclusive. Potency means the concentration at half of the fitted maximal effect.
SMILES,RORgamma inh,GLP1R inv ag,GLP1R ag,VP16 counter,HEK293 tox
Cn1c(N=Nc2ccccc2)nc2ccccc21,0.71µM*,4.5µM*,-20%,1.3µM*,10µM*
CCn1c(NCc2cccc(Cl)c2)nc2ccccc21,.,?,.,.,-7%
COc1ccc2c(c1)O[C@@H](c1cccc(C(F)(F)F)c1)[C@H](OC(=O)NCc1ccc3c(c1)OCO3)C2=O,-6%,.,.,1%,.
O=C(Nc1nc2ccccc2s1)c1ccccc1,10µM*,?,-5%,?,-9%
CC(=O)OC[C@@H]1O[C@H](C/C=N\O[C@@H](C)c2cn([C@H]3COC[C@H]3O)nn2)C=C[C@@H]1OC(C)=O,-6%[10 µM],.,.,-5%[10 µM],.
O=C(NC(=S)Nc1ccccc1Cl)c1ccco1,13µM*,?,18%,?,?
CCCC(=O)Nc1ccc(Cl)c(NC(=S)NC(=O)C(C)C)c1,-43%,-23%,2%,-9%,5%
COc1cc(OC)cc(-c2nnc3n2N=C(c2ccccc2OC)CS3)c1,12%,.,.,0%,.
COc1ccc(Cc2nc3ccc(C(=O)NCc4cc(C)no4)cc3o2)cc1OC,?,46%,17%,?,6%
C/C(=N\NC(=O)CCCCCNC(=O)c1ccccc1)c1ccccc1O,5µM*,?,-1%,10µM*,-21%
O=C(NCCc1ccccc1Cl)c1ccc2c(c1)nc1n2CCCCC1,.,13µM*,.,.,5%
CC1CN(C(=O)Nc2ccc(C(=O)NCc3cccc(F)c3)cc2)c2ccccc2S1 (stereo not drawn),.,?,.,.,-18%
O=C(NC(=S)Nc1ccccn1)c1cc(-c2ccccc2)nc2ccccc12,0.4µM*,4.5µM*,-4%,0.71µM*,2.8µM*
COc1cccc(NC(=S)NNC(=O)c2c([N+](=O)[O-])c(C)nn2C)c1,2.5µM*,0%,4%,?,-2%
CC(=O)Nc1cnc(NC(=O)c2cccc(F)c2)cc1C,4µM*,-25%,3%,?,-4%
CCCOc1cccc(-c2cc(C(=O)N/N=C/c3ccccn3)c3ccccc3n2)c1,1µM*,?,3%,1.3µM*,?
S=C1NCN(Cc2ccco2)CN1,-12%,-11%,-3%,-9%,1%
COc1cc(/C=C2\CCc3c2nc2ccccc2c3C(=O)O)cc(OC)c1OC,10µM*,15%,-3%,?,91%
O=C1c2ccccc2C(=O)N1OS(=O)(=O)c1ccc(F)cc1,?,16%,-5%,?,6%
Clc1ccc(C2CC(c3cccs3)n3ncnc3N2)c(Cl)c1 (stereo not drawn),11µM*,-26%,3%,?,8%
CCc1nn(CC(=O)NC(C)CC)c(=O)c2cc3c(OC)cccc3n12 (stereo not drawn),.,2%,.,.,-5%
NC(=O)C1CCN(CC(=O)c2c[nH]c3ccc(F)cc23)CC1,-35%,1%,0%,16µM*,71%
COC(=O)c1ccc(NC(=S)NC(=O)c2c(-c3ccccc3)noc2C)cc1,7.1µM*,3%,7%,?,0%
COc1ccc(/C=N/NC(=O)CCn2cnc(-c3ccccc3)c2-c2ccccc2)cc1OC,?,-6%,18%,13µM*,-23%
CC(=O)[C@@]1(O)Cc2c(O)c3c(c(O)c2[C@H](O[C@H]2C[C@H](N)[C@H](O)[C@H](C)O2)C1)C(=O)c1ccccc1C3=O,.,.,-32%,.,.
SMILES,RORgamma inh,GLP1R inv ag,GLP1R ag,VP16 counter,HEK293 tox
Cc1nc2scc(C)n2c(=O)c1S(=O)(=O)Nc1ccc(N2CCOCC2)c(Cl)c1,-23%,38%,-7%,11µM*,26%
Cc1ccc(C(=O)CN2/C(=C(\O)c3ccccc3)C(=O)c3ccccc3S2(=O)=O)c(C)c1,13µM*,0%,-13%,?,-23%
O[C@H]1CN(Cc2cccs2)[C@@H](c2ccccc2)C[C@@H]1n1cc(-c2ccc(F)cc2)nn1,.,10µM*,-5%,.,-11%
CCOC(=S)SSC(=S)OCC,11%,.,9%,0%,.
O=C(C1CCN(C2CC(=O)N(c3ccc(F)cc3)C2=O)CC1)N1CCOCC1 (stereo not drawn),13µM*,5%,12%,?,13%
Cc1ccc(Cl)cc1NC(=O)Cn1cc2c(n1)CCCCC2,.,?,.,.,-2%

# Bioassay records: PubChem, National Center for Advancing Translational Sciences (NCATS)
